According to PubChem BioAssay (NCATS):
Where “and” joins values, the source holds several entries; their conditions need not be identical. Equal values may be shown once. Records with an inconclusive call do not appear. Calls of active or inactive are those of the source. Unless noted, the call rests on the fitted dose curve.

Legend:
[1] = biological target: Androgen receptor (Homo sapiens) (UniProt P10275); test: qHTS assay for small molecule antagonists of androgen receptor signaling (AID 588516; active means well fitted curve in the direction sought with a large enough effect in the signal ratio, with a control signal flat, not every such curve was filed as active; the % refers to the signal ratio; further: on the % scale 0 is the no-effect control and ±100 the full control effect)
Chain of Androgen receptor (Homo sapiens) (P10275 whole entry, looked up): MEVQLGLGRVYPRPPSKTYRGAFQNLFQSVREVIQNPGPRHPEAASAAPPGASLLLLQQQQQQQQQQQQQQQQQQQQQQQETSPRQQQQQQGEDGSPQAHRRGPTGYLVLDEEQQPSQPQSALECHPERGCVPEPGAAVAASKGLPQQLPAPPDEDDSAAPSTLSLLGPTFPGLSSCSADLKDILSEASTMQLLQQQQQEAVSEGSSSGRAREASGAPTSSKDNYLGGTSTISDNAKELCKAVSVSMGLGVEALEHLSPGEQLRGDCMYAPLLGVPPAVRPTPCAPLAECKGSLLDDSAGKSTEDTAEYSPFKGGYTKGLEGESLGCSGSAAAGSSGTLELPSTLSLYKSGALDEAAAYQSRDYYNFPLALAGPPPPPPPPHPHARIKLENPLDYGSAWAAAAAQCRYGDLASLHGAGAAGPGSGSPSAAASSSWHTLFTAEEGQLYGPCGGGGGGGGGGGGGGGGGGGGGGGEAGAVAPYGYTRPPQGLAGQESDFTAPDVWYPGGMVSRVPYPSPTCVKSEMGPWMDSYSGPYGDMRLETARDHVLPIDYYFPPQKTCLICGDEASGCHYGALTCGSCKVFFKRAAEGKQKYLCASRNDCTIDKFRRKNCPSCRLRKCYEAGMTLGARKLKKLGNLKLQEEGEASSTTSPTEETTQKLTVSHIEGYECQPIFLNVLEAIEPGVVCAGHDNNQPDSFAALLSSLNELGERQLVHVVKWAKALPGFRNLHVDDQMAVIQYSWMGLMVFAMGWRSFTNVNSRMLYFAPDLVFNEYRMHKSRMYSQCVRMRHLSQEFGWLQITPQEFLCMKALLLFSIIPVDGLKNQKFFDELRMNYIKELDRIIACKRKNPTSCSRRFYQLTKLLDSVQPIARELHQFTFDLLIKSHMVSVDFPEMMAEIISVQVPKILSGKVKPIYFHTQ
Summary of the method: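 HEK293 AR-UAS-bla cells, 10% dialyzed FBS medium; cpd titration + R1881 10 nM final, 16 h 37 C; CCF4 2 h RT; FRET ratio; IC50/efficacy via Hill fit.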

[2] = biological target: Glucocorticoid receptor (Homo sapiens) (UniProt P04150); test: qHTS assay for small molecule agonists of glucocorticoid receptor signaling (AID 588532; active means well fitted curve in the direction sought with a large enough effect in the signal ratio, with a control signal flat; the % refers to the signal ratio;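 further: 100% = dexamethasone at 0.1 µM and 0% = DMSO only wells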); conditions: HeLa MMTV-bla, beta-lactamase ratio, agonist, 18 h; activation: stronger effect = higher value, percent of dexamethasone control, DMSO zero
Chain of Glucocorticoid receptor (Homo sapiens) (P04150 whole entry, looked up): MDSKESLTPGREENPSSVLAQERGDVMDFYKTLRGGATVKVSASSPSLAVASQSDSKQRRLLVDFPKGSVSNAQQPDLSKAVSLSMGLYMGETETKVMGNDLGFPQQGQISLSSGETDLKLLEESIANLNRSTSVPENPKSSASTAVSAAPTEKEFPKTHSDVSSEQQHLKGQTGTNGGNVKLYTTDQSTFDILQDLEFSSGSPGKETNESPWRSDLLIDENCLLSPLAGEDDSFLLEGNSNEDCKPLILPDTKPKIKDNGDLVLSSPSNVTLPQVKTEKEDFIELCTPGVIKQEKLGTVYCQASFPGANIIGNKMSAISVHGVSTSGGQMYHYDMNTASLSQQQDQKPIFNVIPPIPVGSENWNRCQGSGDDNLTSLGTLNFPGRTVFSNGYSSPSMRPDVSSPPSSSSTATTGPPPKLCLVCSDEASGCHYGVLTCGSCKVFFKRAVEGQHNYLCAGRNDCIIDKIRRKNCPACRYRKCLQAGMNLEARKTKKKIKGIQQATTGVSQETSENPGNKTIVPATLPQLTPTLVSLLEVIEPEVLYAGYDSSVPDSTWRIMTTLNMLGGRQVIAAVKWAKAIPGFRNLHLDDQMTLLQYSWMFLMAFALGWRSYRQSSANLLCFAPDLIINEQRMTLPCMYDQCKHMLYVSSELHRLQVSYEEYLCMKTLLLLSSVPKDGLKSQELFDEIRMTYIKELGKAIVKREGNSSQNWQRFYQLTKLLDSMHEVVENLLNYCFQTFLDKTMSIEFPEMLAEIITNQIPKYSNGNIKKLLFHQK
Summary of the method: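 HeLa GRE-bla reporter cells; 18 h compound exposure at 37 C; 2 h CCF4 loading at room temperature; fluorescence at 460 and 530 nm; EC50 by Hill equation.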

[3] = qHTS assay for small molecule antagonists of peroxisome proliferator-activated receptor delta signaling (AID 588535; active means well fitted inhibition curve with a large enough effect in the signal ratio, with a control signal flat, not every such curve was filed as active; the % refers to the signal ratio;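 on max response: cells co-treated with a PPAR-delta agonist as stimulator during compound exposure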); conditions: HEK293T PPARd-UAS-bla, beta-lactamase FRET ratio, 18 h; 460 nm channel
Summary of the method: (§1)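 Antagonist-mode beta-lactamase reporter (GeneBLAzer PPAR-delta-UAS-bla) in HEK293T cells, 2% charcoal/dextran FBS, 4000 cells/well. Compound titrations, 18 h at 37 C; CCF4 ratio read, IC50 and efficacy from Hill fits.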

[4] = biological target: Peroxisome proliferator-activated receptor delta (Homo sapiens) (UniProt Q03181); test: as above
Chain of Peroxisome proliferator-activated receptor delta (Homo sapiens) (Q03181 whole entry, looked up): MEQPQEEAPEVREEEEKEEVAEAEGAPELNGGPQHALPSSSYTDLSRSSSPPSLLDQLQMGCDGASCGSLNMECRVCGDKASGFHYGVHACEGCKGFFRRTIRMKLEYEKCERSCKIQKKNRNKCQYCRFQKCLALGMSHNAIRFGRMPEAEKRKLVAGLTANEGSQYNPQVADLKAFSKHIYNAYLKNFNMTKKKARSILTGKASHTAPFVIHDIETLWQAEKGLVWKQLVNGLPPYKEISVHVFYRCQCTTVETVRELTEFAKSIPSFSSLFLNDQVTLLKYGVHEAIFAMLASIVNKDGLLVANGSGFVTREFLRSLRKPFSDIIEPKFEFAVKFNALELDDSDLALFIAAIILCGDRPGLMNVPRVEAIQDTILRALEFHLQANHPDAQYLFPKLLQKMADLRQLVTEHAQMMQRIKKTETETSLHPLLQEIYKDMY
Summary of the method: as §1

[5] = biological target: Vitamin D3 receptor (Homo sapiens) (UniProt P11473); test: qHTS assay for small molecule antagonists of vitamin D receptor signaling (AID 588541);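 further: receptor activated by calcitriol during compound treatment; series mostly up to about 77 µM; on the % scale 0 is the no-effect control and ±100 the full control effect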
Chain of Vitamin D3 receptor (Homo sapiens) (P11473 whole entry, looked up): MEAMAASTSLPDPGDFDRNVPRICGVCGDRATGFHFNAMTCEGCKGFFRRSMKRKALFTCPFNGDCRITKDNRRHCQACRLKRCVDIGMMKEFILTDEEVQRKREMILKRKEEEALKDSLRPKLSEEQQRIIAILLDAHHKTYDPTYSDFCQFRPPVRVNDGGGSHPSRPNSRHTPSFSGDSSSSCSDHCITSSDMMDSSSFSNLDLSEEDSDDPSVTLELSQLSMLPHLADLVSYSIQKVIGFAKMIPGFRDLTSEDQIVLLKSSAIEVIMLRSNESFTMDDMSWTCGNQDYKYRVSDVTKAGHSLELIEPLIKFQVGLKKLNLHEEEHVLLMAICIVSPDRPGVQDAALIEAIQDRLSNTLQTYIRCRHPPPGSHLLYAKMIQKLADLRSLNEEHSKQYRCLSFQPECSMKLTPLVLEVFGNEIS
Summary of the method: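 VDR-UAS-bla HEK293T cells in 2% charcoal-stripped FBS were stimulated with 1-alpha,25-dihydroxyvitamin D3 (3 nM final) plus compound for 16 h at 37 C. The beta-lactamase CCF4 readout was normalized to 50 nM agonist and DMSO, and Hill fits gave IC50.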

[6] = qHTS assay for small molecule agonists of retinoid X receptor alpha signaling (AID 588544); conditions: HEK293T RXRa-UAS-bla, beta-lactamase reporter, 18 h; 530 nm emission;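 on activation: 0% = DMSO basal wells and 100% = reference agonist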
[7] = biological target: Retinoic acid receptor RXR-alpha (Homo sapiens) (UniProt P19793); test: as above
Chain of Retinoic acid receptor RXR-alpha (Homo sapiens) (P19793 whole entry, looked up): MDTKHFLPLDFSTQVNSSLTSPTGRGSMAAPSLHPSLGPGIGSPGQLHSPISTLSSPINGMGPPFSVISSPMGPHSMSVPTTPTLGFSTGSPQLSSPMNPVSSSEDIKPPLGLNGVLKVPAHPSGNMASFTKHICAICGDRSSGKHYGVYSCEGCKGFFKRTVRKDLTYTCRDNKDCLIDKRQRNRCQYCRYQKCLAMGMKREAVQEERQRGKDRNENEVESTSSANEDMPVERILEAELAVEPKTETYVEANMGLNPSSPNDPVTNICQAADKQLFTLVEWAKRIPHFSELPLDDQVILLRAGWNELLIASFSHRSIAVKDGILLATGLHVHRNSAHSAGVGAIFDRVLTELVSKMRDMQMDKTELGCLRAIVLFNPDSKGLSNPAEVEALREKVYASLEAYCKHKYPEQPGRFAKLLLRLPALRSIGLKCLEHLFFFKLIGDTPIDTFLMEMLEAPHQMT

[8] = biological target: Thyroid hormone receptor beta (Homo sapiens) (UniProt P10828); test: qHTS assay for small molecule agonists of thyroid hormone receptor beta signaling (AID 588545);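 further: 0% = DMSO only and 100% = 10 nM T3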
Summary of the method: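 Efficacy and EC50 values derive from Hill fits of qHTS titration data, normalized to 10 nM T3 and DMSO-only wells. HEK 293 reporter cells were stimulated for 18 hrs at 37 C, with beta-lactamase activity measured by CCF4 fluorescence.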

[9] = qHTS assay for small molecule antagonists of retinoid X receptor alpha signaling (AID 588546; active means well fitted inhibition curve with a large enough effect in the signal ratio, with a control signal flat, not every such curve was filed as active; the % refers to the signal ratio;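 further: cells stimulated with 9-cis-retinoic acid as agonist; on the % scale 0 is the no-effect control and ±100 the full control effect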); conditions: HEK293T RXRa-UAS-bla, beta-lactamase ratio, antagonist mode; measured here: W530 green channel, cytotoxicity proxy
Summary of the method: (§2)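 Beta-lactamase reporter inhibition, read as CCF4 fluorescence ratio (ex 405, em 460/530 nm) after 2 h at RT. HEK293T UAS-bla cells, 2500/well, were stimulated with 9-cis-RA at 500 or 100 nM final alongside test compound for 18 h at 37 C.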

[10] = biological target: Retinoic acid receptor RXR-alpha (Homo sapiens) (UniProt P19793); test: as above; conditions: HEK293T RXRa-UAS-bla, beta-lactamase ratio, antagonist mode
Summary of the method: as §2

[11] = biological target: Thyroid hormone receptor beta (Homo sapiens) (UniProt P10828); test: qHTS assay for small molecule antagonists of thyroid hormone receptor beta signaling (AID 588547; active means well fitted inhibition curve with a large enough effect in the signal ratio, with a control signal flat, not every such curve was filed as active; the % refers to the signal ratio;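 further: cells stimulated with 0.4 nM T3 agonist during compound exposure; series mostly up to about 77 µM; on the % scale 0 is the no-effect control and ±100 the full control effect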); conditions: TR-UAS-bla HEK293, beta-lactamase ratio, antagonist mode, 18 h
Summary of the method: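 TR-UAS-bla GripTite HEK293 cells in 2% charcoal/dextran FBS medium; compounds 0.59 nM to 92 uM with T3 at 0.4nM final, 18 h at 37 C. Beta-lactamase read by CCF4 fluorescence (460/530 nm); Hill fits gave IC50 and efficacy.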

[12] = qHTS assay for small molecule activators of the p53 signaling pathway (AID 651743; active means well fitted activation curve with a large enough effect in the signal ratio, not every such curve was filed as active; the % refers to the signal ratio; further: series mostly up to about 92 µM; % of control where 0% means no effect); conditions: HCT-116 p53RE-bla, beta-lactamase FRET ratio, 16 h; activation: stronger effect = higher value
Summary of the method: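 p53RE-bla HCT-116 cells carrying a beta-lactamase reporter under p53 response elements were exposed to compounds for 16 hours at 37 C. Reporter activity read as fluorescence after 2 hours at room temperature with LiveBLAzer B/G FRET substrate.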

[13] = qHTS assay for small molecule activators of the nuclear factor-kappa B (NF-kB) signaling pathway (AID 651749; active means well fitted activation curve with a large enough effect in the signal ratio; the % refers to the signal ratio; further: series mostly up to about 77 µM; % of control where 0% means no effect); conditions: NF-kB-bla ME-180 cells, beta-lactamase FRET ratio, 16 h; activation: stronger effect = higher value
Summary of the method: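 NF-kB-bla ME-180 cells carrying a beta-lactamase reporter under an NF-kB response element, 2,000 cells/well, exposed to compound for 16 hr at 37C; FRET-based beta-lactamase fluorescence read-out of pathway activation.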

[14] = qHTS assay for environmental chemicals that activate the Aryl hydrocarbon Receptor (AhR) signaling pathway (AID 651777; active means well fitted curve in the direction sought with a large enough effect; an effect the other way counts as inactive or inconclusive; further: nearly all actives have a fitted effect of over 15% in size; further: potency means the concentration at half of the fitted maximal effect; on activation: % of control where 0% means no effect); conditions: 1A2-DRE human hepatoma cells, luciferase, 24 h; activation: stronger effect = higher value
Summary of the method: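 Stable CYP1A2 promoter/DRE-luciferase human hepatoma line treated 24 hr; One-Glo luminescence, 30 min RT.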

[15] = biological target: Peroxisome proliferator-activated receptor alpha (Homo sapiens) (UniProt Q07869); test: qHTS assay for small molecule agonists of the peroxisome proliferator-activated receptor alpha (PPARalpha) signaling pathway (AID 651778; active means well fitted curve in the direction sought with a large enough effect; an effect the other way counts as inactive or inconclusive; further: % of control where 0% means no effect); conditions: PathHunter PPARalpha complementation, chemiluminescence, 6 h; max response: stronger effect = higher value
Chain of Peroxisome proliferator-activated receptor alpha (Homo sapiens) (Q07869 whole entry, looked up, the tested form may be a part): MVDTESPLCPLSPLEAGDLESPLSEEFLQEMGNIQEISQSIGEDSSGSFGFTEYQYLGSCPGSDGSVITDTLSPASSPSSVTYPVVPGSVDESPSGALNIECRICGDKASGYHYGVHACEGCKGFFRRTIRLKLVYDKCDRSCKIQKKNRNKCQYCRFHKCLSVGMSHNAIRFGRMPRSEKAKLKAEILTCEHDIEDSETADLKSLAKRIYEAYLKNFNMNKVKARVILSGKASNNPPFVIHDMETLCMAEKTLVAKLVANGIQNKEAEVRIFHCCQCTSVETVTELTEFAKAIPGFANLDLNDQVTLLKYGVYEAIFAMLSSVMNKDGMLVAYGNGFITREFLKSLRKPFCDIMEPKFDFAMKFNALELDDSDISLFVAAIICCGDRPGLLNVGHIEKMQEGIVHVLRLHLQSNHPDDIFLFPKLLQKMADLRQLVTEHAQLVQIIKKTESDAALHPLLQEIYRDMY
Summary of the method: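 Enzyme-fragment complementation assay in which ligand-bound PPARalpha translocates and forms an active enzyme that generates chemiluminescence. Cells were plated overnight, exposed to compound for 6 hr at 37 C, and then given detection reagent for 60 min at room temperature.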

[16] = qHTS assay for cell viability of HEK293 cells (AID 743288; active means well fitted curve in the direction sought with a large enough effect; an effect the other way counts as inactive or inconclusive; further: on the % scale 0 is the no-effect control and ±100 the full control effect; nearly all actives have a fitted effect of over 50% in size); conditions: ATP luminescence (CellTiter-Glo), 18 h; max response: stronger effect = lower value
Summary of the method: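 Environmental chemicals tested in qHTS format against parental HEK293 cells; 18 h treatment, 37 C; read-out ATP luminescence (CellTiter-Glo), 30 min RT development.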

[17] = qHTS assay for cell viability of the p53RE-bla HCT-116 cell line (AID 743292; active means well fitted curve in the direction sought with a large enough effect; an effect the other way counts as inactive or inconclusive; further: on the % scale 0 is the no-effect control and ±100 the full control effect; nearly all actives have a fitted effect of over 55% in size)
Summary of the method: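 Readout: CellTiter-Glo luminescence after 30 min RT. Treatment: compounds in DMSO, 16 h, 37 C. Cells: CellSensor p53RE-bla HCT-116, 4,000/well, preincubated 5 h.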

[18] = biological target: Nuclear receptor subfamily 1 group I member 2 (Rattus norvegicus) (UniProt Q9R1A7); test: qHTS assay for small molecule activators of the rat pregnane X receptor (rPXR) signaling pathway (AID 651751; call rule not given here; further: 0% is about no effect); conditions: rPXR reporter cells, luciferase (One-Glo), 24 h
Chain of Nuclear receptor subfamily 1 group I member 2 (Rattus norvegicus) (Q9R1A7 whole entry, looked up): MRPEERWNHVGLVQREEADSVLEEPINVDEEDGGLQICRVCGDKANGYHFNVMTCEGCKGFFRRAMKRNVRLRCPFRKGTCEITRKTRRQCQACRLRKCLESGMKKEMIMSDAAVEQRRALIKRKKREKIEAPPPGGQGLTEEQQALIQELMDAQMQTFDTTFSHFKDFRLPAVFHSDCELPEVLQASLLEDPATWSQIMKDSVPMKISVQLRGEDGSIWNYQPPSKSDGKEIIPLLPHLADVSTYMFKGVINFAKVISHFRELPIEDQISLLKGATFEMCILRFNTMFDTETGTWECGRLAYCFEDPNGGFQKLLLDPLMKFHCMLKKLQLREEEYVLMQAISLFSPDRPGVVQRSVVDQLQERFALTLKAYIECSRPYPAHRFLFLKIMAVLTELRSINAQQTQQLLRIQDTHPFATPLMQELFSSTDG

[19] = biological target: Bile acid receptor (Homo sapiens) (UniProt Q96RI1); test: qHTS assay for small molecule antagonists of farnesoid X receptor signaling (AID 588526); further: on the % scale 0 is the no-effect control and ±100 the full control effect
Chain of Bile acid receptor (Homo sapiens) (Q96RI1 whole entry, looked up): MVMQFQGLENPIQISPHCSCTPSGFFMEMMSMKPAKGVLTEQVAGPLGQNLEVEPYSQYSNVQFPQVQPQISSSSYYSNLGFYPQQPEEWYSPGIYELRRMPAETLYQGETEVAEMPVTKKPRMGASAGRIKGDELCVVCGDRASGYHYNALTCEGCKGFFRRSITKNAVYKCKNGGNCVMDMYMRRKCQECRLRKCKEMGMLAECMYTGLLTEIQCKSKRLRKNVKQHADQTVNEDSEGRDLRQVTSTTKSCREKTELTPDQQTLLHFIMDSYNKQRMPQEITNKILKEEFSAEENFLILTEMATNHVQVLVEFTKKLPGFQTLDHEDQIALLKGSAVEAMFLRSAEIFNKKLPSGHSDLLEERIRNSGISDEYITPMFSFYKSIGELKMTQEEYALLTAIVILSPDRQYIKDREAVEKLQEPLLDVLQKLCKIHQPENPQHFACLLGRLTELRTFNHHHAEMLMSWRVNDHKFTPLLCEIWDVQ
Summary of the method: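 Antagonist mode: titrated compounds tested against chenodeoxycholic acid stimulation (normalized to 50 uM CDCA and DMSO) in GeneBLAzer HEK293T cells for 16 h. Beta-lactamase read by CCF4 fluorescence; IC50 from Hill fits.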

[20] = biological target: Bile acid receptor (Homo sapiens) (UniProt Q96RI1); test: qHTS assay for small molecule agonists of farnesoid X receptor signaling (AID 588527); conditions: HEK293T FXR-UAS-bla, beta-lactamase ratio, 16 h; activation: stronger effect = higher value;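 further: series mostly up to about 77 µM; 0% = vehicle basal and 100% = reference agonist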
Summary of the method: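 FXR-UAS-bla HEK293T, 10% dialyzed FBS; cpds up to 92 uM titration, 16 h 37 C; CCF4 dye 2 h RT; fluorescence. Normalized to chenodeoxycholic acid 100 uM (100%) and DMSO (0%); Hill fit gives EC50, efficacy.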

[21] = biological target: Glucocorticoid receptor (Homo sapiens) (UniProt P04150); test: qHTS assay for small molecule antagonists of glucocorticoid receptor signaling (AID 588533; active means well fitted inhibition curve with a large enough effect in the signal ratio, with a control signal flat, not every such curve was filed as active; the % refers to the signal ratio; further: on the % scale 0 is the no-effect control and ±100 the full control effect)
Summary of the method: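 Antagonist-mode qHTS: compound titrations added to GRE-bla HeLa cells, then dexamethasone 2 nM final; 18 h, 37 C. CCF4 FRET fluorescence normalized to dexamethasone and DMSO; IC50 from Hill fit.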

[22] = biological target: Peroxisome proliferator-activated receptor delta (Homo sapiens) (UniProt Q03181); test: qHTS assay for small molecule agonists of peroxisome proliferator-activated receptor delta signaling (AID 588534);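 further: 0% = DMSO basal wells and 100% = positive control agonist at 10 µM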
Summary of the method: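 Cells carrying a PPAR-delta beta-lactamase reporter were treated with compounds for 18 h at 37 °C in agonist mode. CCF4 fluorescence was read after 2 h; EC50 and efficacy from Hill fits.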

[23] = biological target: Peroxisome proliferator-activated receptor gamma (Homo sapiens) (UniProt P37231); test: qHTS assay for small molecule agonists of peroxisome proliferator-activated receptor gamma signaling (AID 588536; active means well fitted curve in the direction sought with a large enough effect in the signal ratio, with a control signal flat, not every such curve was filed as active; the % refers to the signal ratio;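 further: 0% = DMSO basal wells and 100% = rosiglitazone at 2 µM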)
Chain of Peroxisome proliferator-activated receptor gamma (Homo sapiens) (P37231 whole entry, looked up): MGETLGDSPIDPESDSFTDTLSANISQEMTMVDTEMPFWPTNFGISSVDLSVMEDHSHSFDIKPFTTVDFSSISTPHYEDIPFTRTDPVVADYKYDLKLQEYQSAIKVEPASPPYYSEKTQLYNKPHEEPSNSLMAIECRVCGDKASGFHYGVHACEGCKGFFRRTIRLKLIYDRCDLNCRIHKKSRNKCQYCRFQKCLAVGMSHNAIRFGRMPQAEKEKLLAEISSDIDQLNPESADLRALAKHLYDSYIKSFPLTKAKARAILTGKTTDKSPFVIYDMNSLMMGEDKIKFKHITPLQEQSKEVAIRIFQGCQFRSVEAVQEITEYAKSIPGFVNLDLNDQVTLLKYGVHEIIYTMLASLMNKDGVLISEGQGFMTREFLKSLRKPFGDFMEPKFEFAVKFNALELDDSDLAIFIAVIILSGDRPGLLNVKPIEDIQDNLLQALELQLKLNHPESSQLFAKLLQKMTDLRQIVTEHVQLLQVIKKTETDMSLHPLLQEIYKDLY
Summary of the method: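 PPAR-gamma-UAS-bla HEK293 cells in medium with 1% charcoal/dextran-treated FBS were exposed to compounds for 16 h at 37 C. Beta-lactamase activity was read with CCF4 substrate (405 nm excitation, 460/530 nm emission).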

[24] = biological target: Peroxisome proliferator-activated receptor gamma (Homo sapiens) (UniProt P37231); test: qHTS assay for small molecule antagonists of peroxisome proliferator-activated receptor gamma signaling (AID 588537; active means well fitted inhibition curve with a large enough effect in the signal ratio, with a control signal flat, not every such curve was filed as active; the % refers to the signal ratio;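 further: reporter cells co-stimulated with 50 nM rosiglitazone agonist during compound treatment; % of control where 0% means no effect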)
Summary of the method: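 PPARγ-UAS-bla HEK293 cells (3000/well) in 1% charcoal/dextran-stripped FBS are treated with compound, then stimulated with 50 nM rosiglitazone for 16 h at 37 °C. Read-out is CCF4 β-lactamase fluorescence after 2 h at RT. IC50 comes from Hill fits normalised to rosiglitazone and DMSO.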

[25] = biological target: Vitamin D3 receptor (Homo sapiens) (UniProt P11473); test: qHTS assay for small molecule agonists of vitamin D receptor signaling (AID 588543);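 further: 0% = DMSO basal and 100% = reference agonist control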
Summary of the method: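 β-lactamase reporter, VDR-UAS-bla HEK293T, agonist mode. Cells plated 5 h at 37 °C, compound titration 16 h at 37 °C, CCF4 dye 2 h RT, ratio 460/530 nm. Hill fit → EC50, efficacy vs 50 nM 1α,25-(OH)2D3.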

[26] = qHTS assay for small molecule agonists of the antioxidant response element (ARE) signaling pathway measured by Nrf2-dependant transcriptional activity (AID 720636; active means well fitted curve in the direction sought with a large enough effect in the repeat runs; an effect the other way counts as inactive or inconclusive;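 further: HepG2 cells with an ARE-driven luciferase reporter; % of control where 0% means no effect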)
Summary of the method: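 Reporter gene assay, HepG2 ARE-luc: 16 hr compound, 37 C, 5% CO2; read-out luciferase luminescence.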

[27] = qHTS assay for small molecule agonists of the antioxidant response element (ARE) signaling pathway measured by Nrf2-dependant transcriptional activity - cell viability counter screen (AID 720653; active means well fitted curve in the direction sought with a large enough effect in the repeat runs; an effect the other way counts as inactive or inconclusive; further: on the % scale 0 is the no-effect control and ±100 the full control effect); conditions: ARE-bla HepG2 viability, CellTiter-Glo ATP luminescence, 16 h; max response: stronger effect = lower value
Summary of the method: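 ARE-bla HepG2 cells treated with compounds for 16 h at 37C; this counter screen measures viability as intracellular ATP by CellTiter-Glo luminescence after 30 min at room temperature.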

[28] = qHTS assay for small molecule activators of the human pregnane X receptor (PXR) signaling pathway (AID 720659; call rule not given here; further: 0% is about no effect)
[29] = biological target: Androgen receptor (Homo sapiens) (UniProt P10275); test: qHTS assay for small molecule agonists of androgen receptor signaling (AID 588515; active means well fitted curve in the direction sought with a large enough effect in the signal ratio, with a control signal flat; the % refers to the signal ratio; further: on the % scale 0 is the no-effect control and ±100 the full control effect); conditions: AR-UAS-bla HEK293, beta-lactamase ratio, agonist 16 h; stronger effect = higher value
Summary of the method: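 EC50 and efficacy came from Hill fits of titrations (up to 92 uM) normalized to 30 nM R1881 as 100% and DMSO as 0%. Compound exposure was 16 h at 37 C on AR-UAS-bla HEK293 cells, with a 405/460/530 nm CCF4 fluorescence read.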

CCOC(=O)COc1cc(-c2nn(C)c(OC(F)F)c2Cl)c(F)cc1Cl
active: Potency [14] 44.7 µM
58.4%: max response [3]
16.9%: max response [9]
3.77%: max response [6]
inactive: Potency [1] | activation [2] -3.65% | Potency [4] | Potency [5] | Potency [7] | Potency [8] | max response [10] -15.1% | activity change % (negative = inhibition) [11] 7.86% | activation [12] -1.21% | activation [13] 1.18% | max response [15] -0.355% | max response [16] -5.44% | Potency [17] | max response [18] 0.553%

COc1nn(C(=O)NS(=O)(=O)c2ccccc2OC(F)(F)F)c(=O)n1C
-2.65%: max response [9]
inactive: Potency [19] | activation [20] 1.22% | activation [2] -3.65% | Potency [21] | outcome [22] | Potency [23] | Potency [24] | Potency [5] | outcome [25] | Potency [7] | Potency [8] | max response [10] -13.4% | activity change % (negative = inhibition) [11] 8.96% | activation [13] -2.5% | activation [14] 1.39% | max response [15] -1.08% | Potency [26] | max response [27] 3.81% | max response [16] -3.61% | Potency [17] | max response [18] 1.31% | outcome [28]
-2.96%: max response [6]

CCCCOC(=O)c1ccccc1C(=O)O
-15.3%: max response [6]
inactive: activation [29] 5.7% | Potency [19] | activation [20] -1.61% | outcome [22] | Potency [4] | Potency [23] | Potency [24] | Potency [7] | Potency [8] | max response [10] 13.7% | activity change % (negative = inhibition) [11] 6.47% | activation [12] -2.82% | activation [13] 1.8% | activation [14] -4.01% | max response [15] 0.528% | Potency [26] | max response [27] 18.5% | max response [16] 6.89% | max response [18] -8.39% | outcome [28]
2.69%: max response [9]
23.7%: max response [3]

CC(C)N1C(=O)N(c2ccccc2)CSC1=NC(C)(C)C
15.4% and 12.1%: max response [6]
0.399%: max response [9]
43.5%: max response [3]
inactive: activation [29] -16.2% and -14% | activation [2] -1.49% and -3.83% | outcome [22] | Potency [4] | Potency [5] | outcome [25] | Potency [7] | Potency [8] | max response [10] -33.9% | activation [12] -1.27% and 6.3% | activation [13] 0.243% and -2.38% | activation [14] -0.494% and 3.86% | max response [15] 0.0616% and 14.7% | Potency [26] | max response [27] 13.9% and -6.65% | max response [16] -17.9% | Potency [17] | max response [18] 13.3% and 1.8%
